Source: PubChem BioAssay AID1458 (National Center for Advancing Translational Sciences (NCATS), 2008)
Among all 210,000 compounds or so, about 5,900 (2.8%) were called active. Entries that show only a call come without a potency. About 5% were inconclusive and are not listed. This is one part of a sample in which actives are shown more often than they occur. Calls come from the whole dose curve; as a rule, active = well fitted activation curve with a large enough effect; inconclusive = small, poorly fitted or top-dose-only effect; inactive = no such curve, though single readings can be large or run the other way.

experiment: qHTS Assay for Enhancers of SMN2 Splice Variant Expression; settings: HEK293 SMN2-luciferase splicing reporter, luminescence, 30-36 h; series mostly up to 46.1 µM; note: nearly all actives have a fitted effect of over 55% in size
Outline: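 qHTS luciferase splicing reporter: luminescence rises when SMN2 exon 7 is included in transfected HEK293 cells. Compound exposure lasted 30-36 h at 37C, with 4.5 mM final sodium butyrate as control, followed by a ONE-Glo read.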
Potency is the fitted concentration of half-maximal effect.

Row | SMILES | Potency
1 | Cc1noc(C)c1/C=N/Nc1ccc2ccccc2n1 | 14.1 µM (active)
2 | Cc1ccc(S(=O)(=O)NCC(=O)N(CC(=O)NC(C)(C)C)Cc2cccs2)cc1 | inactive
3 | Cc1cccc(CSc2ccc(-c3cccs3)nn2)c1 | 20 µM (active)
4 | CCOc1cccc(C(=O)Nc2nnc(-c3cccs3)s2)c1 | 12.6 µM (active)
5 | COc1ccc(C(=O)Nc2ccc(S(=O)(=O)NC(C)C)cc2)cc1 | inactive
6 | COc1cccc(NC(=O)N(Cc2cn(C)c3ccccc23)C2CCCCCC2)c1 | inactive
7 | CCc1cc(C(c2ccccc2OC)N2CCOCC2)c(NC(=O)c2ccccc2)s1 (centres undefined) | inactive
8 | CCCN1CN=C(NS(=O)(=O)c2ccc(NC(C)=O)cc2)NC1 | inactive
9 | COc1ccc(-c2nc3ccccc3s2)cc1NC(=O)COc1ccccc1C | inactive
10 | O=C(Nc1ccc2c(c1)OCCO2)c1ccc(Cl)c(S(=O)(=O)N2CCCCC2)c1 | inactive
11 | COc1ccc(/C=C/C(=O)N2CCCC2)cc1OC | inactive
12 | COc1cccc(-c2nc(S(=O)(=O)c3ccc(C)cc3)c(NCc3ccccc3)o2)c1 | inactive
13 | Cc1ccc(N2CC(c3nnc(Cc4ccccc4Cl)o3)CC2=O)cc1 (centres undefined) | inactive
14 | COc1ccc(OC)c(NC(=O)C2CCN(S(=O)(=O)c3ccc(C)cc3)CC2)c1 | inactive
15 | Cc1occc1C(=O)Nc1nnc(-c2ccncc2)s1 | inactive
16 | COc1cccc2sc(N(CCCN(C)C)C(=O)C(c3ccccc3)c3ccccc3)nc12 | inactive
17 | Cc1cc([N+](=O)[O-])ccc1NC(=O)C1CCCO1 (centres undefined) | inactive
18 | COc1ccc(-c2cn3cccnc3n2)cc1 | 12.6 µM (active)
19 | Cc1cc(C)nc(N/N=C/c2c(C)oc3ccccc23)n1 | inactive
20 | O=c1cc(COc2cccc(C(F)(F)F)c2)nc2sc3c(n12)CCCC3 | inactive
21 | FC(F)Oc1ccc(NC(=S)NCc2ccco2)cc1Cl | inactive
22 | CCCC(=O)Nc1nc2ccc(NC(=O)c3c(F)c(F)c(OC)c(F)c3F)cc2s1 | inactive
23 | CC(=NCC1CCCO1)c1c(O)[nH]c(=O)[nH]c1=O (centres undefined) | inactive

Row | SMILES | Potency
24 | O=C(CCSc1ccccc1)N1CCN(c2ccccc2F)CC1 | 11.2 µM (active)
25 | CC(c1ccco1)N(C(=O)Nc1ccccc1)C1CCCCC1 (centres undefined) | inactive
26 | Brc1ccc(-c2nnc(-c3ccccc3)o2)o1 | 14.1 µM (active)
27 | CC(=O)c1sc(N2C(=O)c3oc4ccccc4c(=O)c3C2c2ccc(C)cc2)nc1C (centres undefined) | inactive
28 | CCOC(=O)N1CCc2c(sc3c2c(=O)n(Cc2ccccc2)c(=O)n3CC(=O)Nc2cccc(C)c2)C1 | inactive
29 | Cn1c(=O)n(Cc2ccco2)c(=N)c2c3c(sc21)CCCC3 | inactive
30 | Brc1ccc(C2CC(c3ccccc3)=Nc3ccccc3N2)cc1 (centres undefined) | 11.2 µM (active)
31 | S=C(c1ccc(-c2ccccc2)o1)N1CCCCC1 | 12.6 µM (active)
32 | CCOC(=O)c1ccc(NC2=CC(c3ccc(OCC)cc3)N(c3ccc(C(=O)OCC)cc3)C2=O)cc1 (centres undefined) | inactive
33 | Cc1ccc(-n2nc3cc(C)c(NC(=O)c4cccnc4)cc3n2)cc1 | inactive
34 | c1ccc(-n2ncc3c(N4CCCC4)ncnc32)cc1 | inactive
35 | CCCN1CCN(CCCNC(=O)Cn2nc(CC)n3c(cc4occc43)c2=O)CC1 | inactive
36 | COc1cc(C(=O)N2CCN(C(=O)COc3cccc(C)c3)CC2)cc(OC)c1OC | inactive
37 | COc1cccc(N2CCN(S(=O)(=O)c3cc(Br)cc4c3N(C(=O)C3CC3)CC4)CC2)c1 | inactive
38 | O=S(=O)(NCC(c1ccccc1)N1CCc2ccccc21)c1ccccc1 (centres undefined) | inactive
39 | CCOc1ccc(CNC(=O)C2CCN(c3nnc(-n4cccc4CNc4ccc(C)cc4)s3)CC2)cc1OC | inactive
40 | CCN1CCc2nc3sc(C(=O)Nc4ccccc4OC(F)(F)F)c(N)c3cc2C1 | inactive
41 | O=C(c1cccs1)C1C(c2ccc(Br)cc2)NC(=S)NC1(O)C(F)(F)F (centres undefined) | 12.6 µM (active)
42 | Cc1noc(/C=C/N(C)C)c1S(=O)(=O)N1CCCC(C(=O)Nc2cccc(F)c2)C1 (centres undefined) | inactive
43 | Cc1ccc(NC(=O)c2cccs2)cc1S(=O)(=O)N(C)C | inactive
44 | Cc1ccc(-c2nc3ccccc3[nH]2)cc1N | 3.16 µM (active)
45 | CCCCNC(=O)c1ccc2c(c1)NC(=O)C(C(C)C)N2 (centres undefined) | inactive
46 | Cc1ccn2c(Nc3ccc4c(c3)OCCO4)c(-c3ccc(C)s3)nc2c1 | inactive

Row | SMILES | Potency
47 | CCOC(=O)CSc1nnc(-c2ccncc2)o1 | inactive
48 | COc1ccc(OC)c(Nc2nc(-c3ccc(O)c(O)c3)cs2)c1 | 17.8 µM (active)
49 | COc1ccc(-n2c(C)cc(C(=O)CSc3nnc(-c4cccs4)o3)c2C)cc1 | inactive
50 | Cc1cc(C)c(-c2n[nH]c3c2C(c2ccccc2F)N(CCO)C3=O)c(O)c1 (centres undefined) | inactive
51 | O=C(Cc1nn[nH]n1)NCCC1=CCCCC1 | inactive
52 | CCn1cc(C(=O)N2CCN(c3cc(C)ccc3C)CC2)c(=O)c2cc(S(=O)(=O)N(C)C3CCCCC3)ccc21 | inactive
53 | N#Cc1ccc(CSc2nnc3ccccn23)cc1 | inactive
54 | Cc1cc(NC(=O)CCC2COc3ccccc3O2)no1 (centres undefined) | 12.6 µM (active)
55 | S=C(NCc1ccc2c(c1)OCO2)NCc1ccco1 | inactive
56 | CSc1ccc(/C=N\NC(=O)COc2ccc(Cl)cc2Br)cc1 | inactive
57 | COc1ccc(CCNc2nc(-c3cccc(NC(C)=O)c3)cs2)cc1OC | inactive
58 | Cc1occc1C(=O)Nc1cccc(Cn2cccn2)c1 | inactive
59 | OC(COc1ccc2ccccc2c1)CN1CCOCC1 (centres undefined) | 14.1 µM (active)
60 | COc1ccc(Cl)cc1NC(=O)Cn1c(=O)c2ccccc2n2nncc12 | inactive
61 | Cc1cccc(-n2c(C)cc(/C=N\NC(=O)c3cccs3)c2C)c1 | 2 µM (active)
62 | CC(C)c1ccc(OCC(=O)N(Cc2ccc(N(C)C)cc2)C2CCS(=O)(=O)C2)cc1 (centres undefined) | inactive
63 | COc1cc(/C=C/C2=CC(C)(C)NC(=S)N2)cc(OC)c1OC | 11.2 µM (active)
64 | COc1ccc(C2Sc3ccccc3NC3=C2C(=O)c2ccccc23)c(OC)c1OC (centres undefined) | inactive
65 | CCOc1ccc(-c2cc3nc(C4CCN(C(=O)OC(C)(C)C)CC4)c(C(=O)Nc4ccc(C(=O)OC)cc4)cn3n2)cc1 | inactive
66 | Cc1cc2oc(C(=O)N(Cc3ccc(Cl)cc3)Cc3ccco3)c(C)c2cc1Cl | inactive
67 | Cc1cccc(Cn2c(SCc3ccc(C(=O)N4CCC(C)CC4)cc3)nc3ccncc32)c1 | inactive
68 | COc1ccc(CCNC(=O)CCCCn2c(=O)c3ccccc3n(Cc3ccccc3)c2=O)cc1OC | inactive
69 | Cc1ccc(C(=O)Nc2ccc(C)c(S(=O)(=O)N(C)C)c2)s1 | 12.6 µM (active)
